Our source for the outcome values is PubChem BioAssay AID720690 (Broad Institute, 2013).

Results with a measured potency or affinity are listed apart. Activity calls are given as the source filed them.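 How the source made its calls: active means every repeat run showing a signal drop whose fitted half-maximal concentration is at most twice the top tested concentration; inconclusive means repeat runs disagree, or flat partial drop, or poor fit; inactive means the rest.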

The assay can be described thus: general mammalian cell viability loss – activator set, cherry-pick, cytotoxicity control for miR-122 modulator project, dose response (AID 720690). The note with it: HEK293T viability, CellTiter-Glo luminescence, 48 h; series mostly up to 26 µM. Background: In ATP-based viability assays light output follows the ATP content of the culture.
Regarding `CCCC(=O)Nc1ccc2c(c1)C(=O)N(C)[C@@H]1CC[C@H](CC(=O)NCCN3CCCCC3)O[C@H]1CO2`, the outcome was inactive.
With `CN1C(=O)c2cc(NS(=O)(=O)c3cccc(F)c3)ccc2OC[C@@H]2O[C@@H](CC(=O)O)CC[C@@H]21`, the outcome was inactive.
As for `CO[C@H]1CN(C)C(=O)c2ccc(NC(C)=O)cc2OC[C@@H](C)N(C(=O)CC2CC2)C[C@H]1C`, the result was inactive.
For the molecule `COCC(=O)N(C)C[C@H]1Oc2cc(C#Cc3cccnc3)ccc2S(=O)(=O)N([C@@H](C)CO)C[C@H]1C`, the molecule was called inactive.
Turning to `Cc1cc(C(=O)Nc2ccc3c(c2)C(=O)N(C)[C@H]2CC[C@H](CC(=O)N[C@H](C)c4ccccc4)O[C@H]2CO3)no1`, the molecule was classed as inactive.
The entry for `COCC(=O)Nc1ccc2c(c1)C(=O)N(C)[C@@H]1CC[C@@H](CC(=O)NC3CCCC3)O[C@@H]1CO2` is “inactive”; for `C/C=C/c1ccc2c(c1)O[C@H](CN(C)C(=O)Cc1cccnc1)[C@H](C)CN([C@H](C)CO)S2(=O)=O` it is “inactive”; for `COc1nnc(-c2ccc(N3CCOCC3)c(NC(=O)c3ccccc3)c2)c2ccccc12` it is “inactive”.
`COc1ccc(CC(NC(C)=O)C(=O)N2CCN(C(=O)N(C(C)C)C(C)C)CC2)cc1` (centres undefined): the call was inactive.
With `CN1C(=O)c2cc(NC(=O)Nc3ccc(Cl)cc3)ccc2OC[C@@H]2O[C@@H](CC(=O)NCCN3CCCCC3)CC[C@H]21`, the molecule was called inactive.
For the molecule `CNC(=O)C[C@H]1CC[C@@H]2[C@@H](COc3ccc(NC(=O)c4cccc(OC)c4)cc3C(=O)N2C)O1`, the outcome was inactive.
`CCCNC(=O)C[C@@H]1CC[C@@H]2[C@H](COc3ccc(NS(=O)(=O)c4ccccc4C)cc3C(=O)N2C)O1`: the molecule was called inactive.
The entry for `CC(C)N(C[C@H]1[C@H](c2ccccc2)[C@@H](CO)N1S(C)(=O)=O)C(=O)CN(C)C` is “inactive”; for `O=C(NCCCN1CCCC1)c1ccc(CSCc2cccc(Cl)c2)o1` it is “inactive”; for `COc1ccc(N2CCc3c(C)nc4c(OC)cc(OC)cc4c32)c(OC)c1` it is “inactive”.
Take `CNC(=O)C[C@H]1CC[C@@H]2[C@H](COc3ccc(NS(=O)(=O)c4ccc(F)cc4)cc3C(=O)N2C)O1`: the molecule was classed as inactive.
On to `COC(=O)c1cc(NS(=O)(=O)c2ccc3c(c2)CCC(=O)N3)cc(C(=O)OC)c1`, for which the molecule was classed as inactive.
Take `Cc1cccc(NC(=O)Nc2ccc3c(c2)C(=O)N(C)[C@@H]2CC[C@@H](CC(=O)NCc4ccccc4Cl)O[C@H]2CO3)c1`: the molecule was called inactive.
`CC(C)OCCCNC(=O)c1ccncc1`: the outcome was inactive.
Regarding `COCC(=O)Nc1ccc2c(c1)C(=O)N(C)[C@@H]1CC[C@@H](CC(=O)NC3Cc4ccccc4C3)O[C@@H]1CO2`, the call was inactive.
For `CCCC(=O)Nc1ccc2c(c1)C(=O)N(C)[C@H]1CC[C@H](CC(=O)NCCN3CCCCC3)O[C@@H]1CO2` the value was “inactive”; for `CNc1nc(NCCOc2ccccc2)c2sccc2n1`, “inactive”.
With `COc1ccc(S(=O)(=O)N(C)C[C@@H]2Oc3cc(-c4cccc(F)c4)ccc3S(=O)(=O)N([C@@H](C)CO)C[C@H]2C)cc1`, the molecule was classed as inactive.
Regarding `CN1C(=O)c2cc(NC(=O)c3cccs3)ccc2OC[C@@H]2O[C@H](CC(=O)NCCN3CCCCC3)CC[C@H]21`, the result was inactive.
`COCC(=O)Nc1ccc2c(c1)C(=O)N(C)[C@@H]1CC[C@H](CC(=O)NCCCN(C)C)O[C@H]1CO2`: the molecule was classed as inactive.
Regarding `CCCNC(=O)C[C@@H]1CC[C@@H]2[C@@H](COc3ccc(NS(=O)(=O)c4ccccc4C)cc3C(=O)N2C)O1`, the outcome was inactive.
As to `CCNC(=O)C[C@@H]1CC[C@@H]2[C@@H](COc3ccc(NC(=O)C4CCCCC4)cc3C(=O)N2C)O1`, the molecule was classed as inactive.
The entry for `CC(C)NC(=O)Nc1ccc2c(c1)C(=O)N(C)[C@H]1CC[C@H](CC(=O)NCC(F)(F)F)O[C@H]1CO2` is “inactive”.
As for `CN1C(=O)c2cc(NC(=O)c3cccc(F)c3)ccc2OC[C@@H]2O[C@@H](CC(=O)Nc3ccccc3)CC[C@@H]21`, the molecule was called inactive.
The entry for `C/C=C/c1ccc([C@@H]2[C@@H](CO)N[C@@H]2CN(C(=O)C2CCCC2)C(C)C)cc1` is “inactive”.
Take `CN(C[C@H]1N[C@@H](CO)[C@@H]1c1ccc(C2=CCCC2)cc1)C(=O)c1ccccn1`: the call was inactive.
Consider `Cc1cc2n(n1)C(c1cn(-c3ccccc3)nc1C)Nc1c(C)cccc1-2` (centres undefined), for which the molecule was called inactive.
Take `O=C(Nc1ccccc1N1CCN(C(=O)c2ccc(Cl)cc2)CC1)c1cccnc1`: the molecule was called inactive.
Regarding `Cc1cc(C)n(C(=O)Cn2nc(C)c(Br)c2C)n1`, the call was inactive.
The entry for `CCC(=O)N1[C@H](CO)[C@H](c2ccccc2)[C@@H]1CN(CC)C(=O)c1ccccc1` is “inactive”; for `CCCNC(=O)Nc1ccc2c(c1)C(=O)N(C)[C@H]1CC[C@H](CC(=O)NC3CCC3)O[C@H]1CO2` it is “inactive”.
For `CCC(=O)NC[C@@H]1[C@@H](c2ccc(C3=CCCC3)cc2)[C@@H](CO)N1C(C)=O`, the result was inactive.
The entry for `C/C=C/c1ccc([C@H]2[C@@H](CO)N(C(=O)CC)[C@H]2CNC(=O)CC)cc1` is “inactive”; for `CO[C@@H]1CN(C)C(=O)c2cc(NC(=O)Nc3ccc(Cl)c(Cl)c3)ccc2OC[C@H](C)NC[C@H]1C` it is “inactive”.
